Paper PMC5540273 (PLoS ONE, 2017)

Key:
Conditions in all cases: concentration: 1 μM, replicates: in singlicate; n = 1
RIOK1 = system: RIOK1
RIOK2 = system: RIOK2
RIOK3 = system: RIOK3
RIPK1 = system: RIPK1
RIPK2 = system: RIPK2
RIPK4 = system: RIPK4
RIPK5 = system: RIPK5
ROCK1 = system: ROCK1
ROCK2 = system: ROCK2
ROS1 = system: ROS1
[1] = system: RPS6KA4(Kin.Dom.1-N-terminal)
[2] = system: RPS6KA4(Kin.Dom.2-C-terminal)
[3] = system: RPS6KA5(Kin.Dom.1-N-terminal)
[4] = system: RPS6KA5(Kin.Dom.2-C-terminal)
[5] = system: T1, RSK1(Kin.Dom.1-N-terminal)
T1 construct: gene RPS6KA1

[6] = system: T2, RSK1(Kin.Dom.2-C-terminal)
T2 construct: gene RPS6KA1

[7] = system: T3, RSK2(Kin.Dom.1-N-terminal)
T3 construct: gene RPS6KA3

[8] = system: T4, RSK2(Kin.Dom.2-C-terminal)
T4 construct: gene RPS6KA3

[9] = system: T5, RSK3(Kin.Dom.1-N-terminal)
T5 construct: gene RPS6KA2

[10] = system: T6, RSK3(Kin.Dom.2-C-terminal)
T6 construct: gene RPS6KA2
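Also: KINOMEscan kinase panel screen.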

| Structure (SMILES) | %Inh (RIOK1) | %Inh (RIOK2) | %Inh (RIOK3) | %Inh (RIPK1) | %Inh (RIPK2) | %Inh (RIPK4) | %Inh (RIPK5) | %Inh (ROCK1) | %Inh (ROCK2) | %Inh (ROS1) | %Inh [1] | %Inh [2] | %Inh [3] | %Inh [4] | %Inh [5] | %Inh [6] | %Inh [7] | %Inh [8] | %Inh [9] | %Inh [10] |
| --- | --- | --- | --- | --- | --- | --- | --- | --- | --- | --- | --- | --- | --- | --- | --- | --- | --- | --- | --- | --- |
| CNc1nccc(-c2ccc3c(N)n[nH]c3c2)n1 [GSK2206003] | 98.2% | 85% | 82% | 8% | 0% | 41% | 0% | 52% | 62% | 22% | 3% | 91.8% | 19% | 63% | 22% | 22% | 38% | 0% | 14% | 5% |
| O=C(Nc1n[nH]c2nc(-c3ccccc3)ccc12)C1CC1 [SB-708999] | 35% | 1% | 37% | 63% | 0% | 2% | 0% | 21% | 12% | 0% | 5% | 0% | 13% | 4% | 0% | 0% | 0% | 32% | 4% | 0% |
| N#CC1(c2cccc(C(=O)Nc3cccc(Oc4ccc5nc(NC(=O)C6CC6)sc5n4)c3)c2)CC1 | 0% | 0% | 0% | 15% | 55% | 0% | 0% | 0% | 0% | 1% | 0% | 2% | 0% | 0% | 0% | 25% | 15% | 1% | 25% | 21% |
| CN1CCN(Cc2ccc(NC(=O)Nc3ccc(N(C)c4ccnc(Nc5ccc(CS(C)(=O)=O)cc5)n4)cc3)cc2)CC1.Cl [GW827654] | 94.1% | 100% | 93.4% | 40% | 34% | 72% | 94.9% | 94.6% | 99.2% | 40% | 39% | 16% | 0% | 0% | 75% | 15% | 0% | 46% | 42% | 25% |
| CN(C)CCNS(=O)(=O)c1ccc(-c2ccnc3[nH]ccc23)cc1 [GSK977620] | 78% | 78% | 64% | 0% | 0% | 3% | 0% | 99.6% | 98.3% | 48% | 30% | 73% | 44% | 68% | 30% | 31% | 60% | 9% | 32% | 21% |
| Fc1cc(Cl)ccc1Nc1ccnc2cc(-c3ccc(CN4CCOCC4)o3)ccc12 [GW560109] | 30% | 0% | 0% | 0% | 94.4% | 0% | 0% | 5% | 46% | 0% | 35% | 0% | 9% | 0% | 6% | 28% | 14% | 44% | 100% | 0% |
| CC(C)(C)c1ccc(C(=O)Nc2cn3cc(-n4ccnc4)ccc3n2)cc1 | 0% | 6% | 0% | 2% | 24% | 0% | 34% | 0% | 0% | 0% | 0% | 22% | 10% | 31% | 0% | 0% | 25% | 0% | 0% | 0% |
| Cc1ccc(-c2ccc3occ(-c4ccc(S(C)=O)cc4)c3c2)nn1 (centres unmarked) | 0% | 10% | 0% | 0% | 0% | 0% | 0% | 6% | 0% | 0% | 1% | 0% | 22% | 0% | 0% | 0% | 0% | 9% | 0% | 0% |
| COc1cc(Nc2nccc(N3CCC(NC(=O)Nc4ccc5c(c4)OCO5)C3)n2)cc(OC)c1OC (centres unmarked) [GSK1379766] | 79% | 0% | 81% | 0% | 19% | 62% | 0% | 25% | 44% | 36% | 0% | 0% | 1% | 18% | 22% | 2% | 5% | 0% | 10% | 5% |
| Cc1cccc(Nc2nc(N[C@H]3CCCC[C@H]3N)ncc2C(N)=O)c1.Cl [GSK986310] | 48% | 42% | 42% | 7% | 2% | 68% | 17% | 85% | 82% | 62% | 32% | 0% | 22% | 0% | 46% | 20% | 53% | 28% | 23% | 12% |
